In PubChem BioAssay (NCATS):
Inconclusive results are not listed. The source made the active and inactive calls. The call rests on the fitted dose curve.

The compounds below were run against Peroxisome proliferator-activated receptor delta (Homo sapiens) (UniProt Q03181) (assay: qHTS assay for small molecule agonists of peroxisome proliferator-activated receptor delta signaling (AID 588534)). Details: HEK293T PPARdelta-UAS-bla, beta-lactamase ratio, 18 h; series mostly up to 76.7 µM.
Outline: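 Cell-based beta-lactamase reporter assay run in agonist mode: cells seeded and incubated 5 hrs at 37 C, compounds added and incubated 18 hrs at 37 C. CCF4 dye fluorescence read after 2 hrs at RT; EC50 and efficacy from Hill fits.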

Sequence of Peroxisome proliferator-activated receptor delta (Homo sapiens) (Q03181 whole entry, looked up): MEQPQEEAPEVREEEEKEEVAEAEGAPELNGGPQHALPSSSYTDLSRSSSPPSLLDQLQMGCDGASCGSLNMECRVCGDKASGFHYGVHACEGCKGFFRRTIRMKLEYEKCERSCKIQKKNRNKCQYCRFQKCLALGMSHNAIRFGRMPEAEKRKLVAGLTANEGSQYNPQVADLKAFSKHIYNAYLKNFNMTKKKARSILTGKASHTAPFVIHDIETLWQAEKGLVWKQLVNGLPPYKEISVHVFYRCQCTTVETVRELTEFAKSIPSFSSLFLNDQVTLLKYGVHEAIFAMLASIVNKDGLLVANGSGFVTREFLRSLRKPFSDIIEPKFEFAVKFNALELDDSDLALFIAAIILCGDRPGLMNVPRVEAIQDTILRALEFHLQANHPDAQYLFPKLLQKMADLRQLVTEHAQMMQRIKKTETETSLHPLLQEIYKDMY

Row | SMILES | outcome
1 | Nc1c(Cl)cc(Cl)cc1Cl | inactive
2 | N#CC1(O)CCCCC1 | inactive
3 | CCCCN(CCO)CCCC | inactive
4 | C=CC(C)(O)CC/C=C(\C)CCC=C(C)C (stereo not given) | inactive
5 | CCC(C)(C)OC | inactive
6 | NCCCCCCCCCCC(=O)O | inactive
7 | O=C(O)CNC(=O)c1ccc([N+](=O)[O-])cc1 | inactive
8 | CC(C)(c1cc(Br)c(O)c(Br)c1)c1cc(Br)c(O)c(Br)c1 | inactive
9 | C1CCOC1 | inactive
10 | C=Cc1ccc(P(c2ccccc2)c2ccccc2)cc1 | inactive
11 | COC(=O)C1CCC(C(=O)OC)CC1 (stereo not given) | inactive
12 | Cc1ccc(C(=O)O)cc1 | inactive
13 | CC(/C=C/C=C(C)/C=C/C(=O)O)=C\C=C\C=C(C)\C=C\C=C(C)\C=C\C(=O)O | inactive
14 | CC(C)(C)[C@H](O)[C@H](Cc1ccc(Cl)cc1)n1cncn1 | inactive
15 | CC(=O)OC1CC(C)OC(C)O1 (stereo not given) | inactive
16 | O=C(O)c1ccccc1[N+](=O)[O-] | inactive
17 | C=CC(=O)NC(C)C | inactive
18 | CNC(=O)c1ccccc1 | inactive
19 | CC(N)CN (stereo not given) | inactive
20 | Cl[Si](Cl)(Cl)c1ccccc1 | inactive

Row | SMILES | outcome
21 | CC(C)=CCC/C(C)=C\CO | inactive
22 | Nc1ccccc1[N+](=O)[O-] | inactive
23 | C[Si](C)(C)O[Si](C)(C)C | inactive
24 | Nc1cccc(O)c1 | inactive
25 | CC(COCC(C)OC(=O)c1ccccc1)OC(=O)c1ccccc1 (stereo not given) | inactive
26 | CCCCOCC(C)OCC(C)O (stereo not given) | inactive
27 | CCCCOCCOCCOC(=O)CCCCC(=O)OCCOCCOCCCC | inactive
28 | CCC(C)O (stereo not given) | inactive
29 | Cc1ccc([N+](=O)[O-])c(C)c1 | inactive
30 | O=[N+]([O-])c1ccc(NCCO)c(OCCO)c1 | inactive
31 | O=C(O)CN(CCCN(CC(=O)O)CC(=O)O)CC(=O)O | inactive
32 | CC(=O)Nc1ccc(N=Nc2cc(C)ccc2O)cc1 | inactive
33 | C=Cc1ccc(C=C)cc1 | inactive
34 | CC1COCc2cc3c(cc21)C(C)(C)C(C)C3(C)C (stereo not given) | inactive
35 | CCCCC(CC)COP(=O)(O)OCC(CC)CCCC (stereo not given) | inactive
36 | CC(Cl)(Cl)C(=O)OCCOc1cc(Cl)c(Cl)cc1Cl | inactive
37 | C#CCOC(=O)[C@@H](C)Oc1ccc(Oc2ncc(Cl)cc2F)cc1 | inactive
38 | Oc1c(Cl)cc(Cl)c(Cl)c1Cl | inactive
39 | CCC(C)(C)C(=O)O | inactive
40 | O=C(O)c1c(Cl)cccc1Cl | inactive
